# Several values for one entry are separate records, joined by “and”; a condition that tells them apart may be missing. Equal values may be shown once. Results filed as inconclusive are left out. Activity calls are given as the source filed them. Unless noted, cut-off not given; nearly all actives show AC50 up to about 26 µM.
# What was measured:
# [1] = growth inhibition of DIPG glioma cells, dose response, cell-based, SU-DIPG-XVII, MIPE5.0, CellTiter-Glo, qHTS (AID 1347060); settings: SU-DIPG-XVII viability, CellTiter-Glo ATP luminescence;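 on AC50: cells exposed to compound for 48 hours before viability readout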
# [2] = growth inhibition of DIPG glioma cells, dose response, cell-based, SU-DIPG-XIII, MIPE4.0, CellTiter-Glo, qHTS (AID 1347061; cut-off not given, nearly all actives have AC50 up to about 37 µM;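 further: cells exposed to compound for 48 hours before readout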); settings: SU-DIPG-XIII viability, CellTiter-Glo ATP luminescence
# [3] = growth inhibition of DIPG glioma cells, dose response, cell-based, SU-DIPG-IV, MIPE4.0, CellTiter-Glo, qHTS (AID 1347063; cut-off not given, nearly all actives have AC50 up to about 30 µM;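 further: compound exposure lasted 48 hours before the viability readout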); settings: SU-DIPG-IV viability, CellTiter-Glo ATP luminescence
# [4] = growth inhibition of DIPG glioma cells, dose response, cell-based, SU-DIPG-XIII, MIPE5.0, CellTiter-Glo, qHTS (AID 1347064; cut-off not given, nearly all actives have AC50 up to about 23 µM;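 on AC50: cells exposed to compound for 48 hours before the viability read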); settings: SU-DIPG-XIII viability, CellTiter-Glo ATP luminescence
# [5] = SU-DIPG-VI glioma cell viability, MIPE4.0 library, CellTiter-Glo luminescence, qHTS (AID 1347066; cut-off not given, nearly all actives have AC50 up to about 30 µM;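 further: cells exposed to compound for 48 hours before readout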); settings: CellTiter-Glo ATP luminescence
# [6] = JHH-DIPG-1 glioma cell viability, MIPE5.0 library, CellTiter-Glo luminescence, qHTS (AID 1347067); settings: JHH-DIPG-1 glioma viability, CellTiter-Glo ATP luminescence;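 further: cells exposed to compound for 48 hours before readout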
# [7] = sensitizers of A549 cells to miR-34 induction, primary screen, imaging, A549 dox-inducible miR-34, nuclei and caspase counts (AID 1347080;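 active means compounds whose cell count with miR-34 switched on is under 0.7 times the count with it off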); settings: A549 miR-34 inducible, Hoechst nuclei count, 48 h
# [8] = viability loss in pontine glioma line – cell-based, SU-DIPG-XXV, MIPE5.0, CellTiter-Glo, qHTS, dose response (AID 1347065); settings: CellTiter-Glo ATP luminescence;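 further: cells exposed to compound for 48 hours before ATP readout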
# [9] = SU-DIPG-XXV glioma cell viability, MIPE5.0 library, qHTS (AID 1347068; cut-off not given, nearly all actives have IC50 up to about 30 µM)
# [10] = survival rescue of mitochondrial mutant cells in low glucose, primary screen, MELAS cybrids, Rieske KO mouse fibroblasts, CellTiter-Glo (AID 1508586;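 active means mean z-score across replicates of 1.96 or higher in either the MELAS or the Rieske mutant cell line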;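 further: z relative to plate mean and SD of compound and empty wells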)
# [11] = stronger effect = lower value, cell number ratio, induced over uninduced
# [12] = measured here: relative caspase fold change +Dox/-Dox
# [13] = measured here: total cells with miR-34 induction, stronger effect = lower value
# [14] = measured here: total cells without miR-34 induction
# [15] = MELAS cybrid survival, CellTiter-Glo 48 h, stronger effect = higher value
# [16] = Rieske KO mouse fibroblast survival, CellTiter-Glo 72 h
structure (smiles),measurement,setting,value
CC(=O)OC1C(C)OC(Oc2c(-c3ccc(O)cc3)oc3cc(O)cc(O)c3c2=O)C(O)C1OC(C)=O (configuration not stated),outcome,[1],inactive
same,outcome,[2],inactive
same,AC50,[3],20.9 µM (active)
C/C=C/C/C=C/CCC(=O)[C@H]1O[C@H]1C(N)=O,AC50,[1],20.9 µM (active)
same,outcome,[2],inactive
same,AC50,[4],20.9 µM (active)
same,outcome,[5],inactive
same,AC50,[6],23.5 µM (active)
same,fold change,[7]; [11],0.809 (inactive) and 1.05 (inactive)
same,fold change,[7]; [12],2.34 and 1.07
same,cell count,[7]; [13],532 and 6420
same,cell count,[7]; [14],658 and 6130
Cc1cc(C(=O)N2CCN(c3cccc(Cl)c3)CC2)n(-c2ccccc2)n1,AC50,[1],7.42 µM (active)
same,outcome,[2],inactive
same,AC50,[8],9.34 µM (active)
same,outcome,[5],inactive
COc1cc(C(C)C)c2c(c1)S(=O)(=O)N(COc1cc(=O)n3cccc(OCCN4CCCCC4)c3n1)C2=O,AC50,[1],23.5 µM (active)
same,outcome,[2],inactive
same,AC50,[8],20.9 µM (active)
NC1=N[C@@]2(c3cc(NC(=O)c4ccc(F)cn4)ccc3F)COC[C@H]2CS1,outcome,[1],inactive
same,outcome,[2],inactive
same,outcome,[8],inactive
same,outcome,[5],inactive
same,outcome,[6],inactive
same,outcome,[9],inactive
CN[C@@H](C)C(=O)N[C@H]1CCCC[C@H]2CC[C@@H](C(=O)N[C@@H](c3ccccc3)c3cn(CCCCc4ccc(CCCCn5cc([C@@H](NC(=O)[C@@H]6CC[C@@H]7CCCC[C@H](NC(=O)[C@H](C)NC)C(=O)N76)c6ccccc6)nn5)cc4)nn3)N2C1=O,outcome,[1],inactive
same,outcome,[2],inactive
same,outcome,[4],inactive
same,outcome,[5],inactive
same,outcome,[6],inactive
C[C@@H](NC(=O)c1ncnc(N)c1Cl)c1ncc(C(=O)Nc2cc(C(F)(F)F)c(Cl)cn2)s1,AC50,[1],16.6 µM (active)
same,AC50,[2],18.7 µM (active)
same,AC50,[4],14.8 µM (active)
same,outcome,[5],inactive
same,AC50,[6],5.9 µM (active)
same,outcome,[9],inactive
O=C(Nc1ccc(Oc2ccnc3[nH]ccc23)c(F)c1)c1cccn(-c2ccc(F)cc2)c1=O,outcome,[1],inactive
same,outcome,[2],inactive
same,outcome,[4],inactive
same,outcome,[8],inactive
same,outcome,[5],inactive
same,outcome,[6],inactive
same,outcome,[9],inactive
C/C=C/C[C@@H](C)C(=O)[C@H]1C(=O)N[C@@H](C(C)C)C(=O)N(C)CC(=O)N(C)[C@@H](CC(C)C)C(=O)N[C@@H](C(C)C)C(=O)N(C)[C@@H](CC(C)C)C(=O)N[C@@H](C)C(=O)N[C@H](C)C(=O)N(C)[C@@H](CC(C)C)C(=O)N(C)[C@@H](CC(C)C)C(=O)N(C)[C@@H](C(C)C)C(=O)N1C,AC50,[1],8.11 µM (active)
same,AC50,[2],18.7 µM (active)
same,AC50,[8],5.74 µM (active)
O=C(O)Cn1nnc(-c2cc(N3CCC(Oc4cc(F)ccc4Br)CC3)no2)n1,outcome,[1],inactive
same,outcome,[2],inactive
same,outcome,[3],inactive
same,outcome,[4],inactive
same,outcome,[5],inactive
same,outcome,[6],inactive
same,outcome,[9],inactive
same,fold change,[7]; [11],0.885 (inactive)
same,fold change,[7]; [12],0.826
same,cell count,[7]; [13],6300
same,cell count,[7]; [14],7120
same,z-score,[10]; [15],-0.382 (inactive)
same,z-score,[10]; [16],0.855
Cc1n[nH]c(C)c1Cc1sc2c(c1C(=O)N1C[C@H](O)CO1)c(=O)n(C)c(=O)n2CC(C)C,outcome,[1],inactive
same,outcome,[2],inactive
same,outcome,[3],inactive
same,outcome,[5],inactive
same,outcome,[6],inactive
same,outcome,[9],inactive
CC1=C(C(=O)Nc2cc3cn[nH]c3cc2F)C(c2ccc(C(F)(F)F)cc2)CC(=O)N1 (configuration not stated),outcome,[1],inactive
same,outcome,[2],inactive
same,outcome,[3],inactive
same,outcome,[4],inactive
same,outcome,[6],inactive
same,outcome,[9],inactive
same,fold change,[7]; [11],1.03 (inactive)
same,fold change,[7]; [12],0.78
same,cell count,[7]; [13],5210
same,cell count,[7]; [14],5040
same,z-score,[10]; [15],-0.364 (inactive)
same,z-score,[10]; [16],0.0194
